From PubChem BioAssay
KB-V1 cytotox – qHTS assay for MDR1-selective chemotherapeutics: Primary screen using the drug-selected MDR subline cells KB-V1. KB-V1 MDR cells viability, CellTiter-Glo, 72 h. Potency, µM (series often up to 46.1 µM), hits mostly cytotoxic. 400,000 tested, 3.4% active. AID 1347076, 2019; note: % is set by controls: 0 for no effect and ±100 for the full control effect; nearly all actives have a fitted effect of over 60% in size
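In this primary screen, KB-V1 cells overexpressing P-gp are incubated with library compounds (lowest to highest concentration) for 72 h at 37 degrees C before a luminescent ATP viability read.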
HT1080-NT tox – qHTS for induction of synthetic lethality in tumor cells producing 2HG: qHTS for the HT-1080-NT fibrosarcoma cell line. HT-1080-NT fibrosarcoma viability, CellTiter-Glo ATP luminescence, 48 h. Potency, µM (doses to about 46.1 µM), for the others: at the highest dose activity, negative = less viability, usual class: cytotoxic. 360,000 tested, 1.6% active;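 note: NT is the 2HG producing partner of a matched IDH1 knockdown line; 0% = DMSO-treated cells and -100% = media-only wells without cells; nearly all actives have a fitted effect of over 55% in size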
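Compounds were tested in concentration-response format on HT-1080-NT cells for 48 hours at 37 degrees C. Cell viability came from CellTiter-Glo luminescence; curves were classified by r2, response magnitude and activity.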
HT1080 IDH1KD tx – qHTS for induction of synthetic lethality in tumor cells producing 2HG: qHTS for the HT-1080-IDH1KD cell line. HT-1080 IDH1 knockdown viability, ATP luminescence, 48 h. Potency, µM (top dose mostly 46.1 µM), for inactives: top-dose activity, negative = toxicity, hits mostly cytotoxic. 360,000 tested, 2% active. AID 686971, 2013;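 note: 0% = DMSO wells and -100% = cell-free medium wells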
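Knockdown cells (IDH1KD HT-1080) received compounds 2 h after plating at 750 cells/well and were kept 48 h at 37 °C in 5% FBS RPMI. A CellTiter-Glo luminescence read gave % activity for curve fitting.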
SW480 rerep – A quantitative high throughput screen for small molecules that induce DNA re-replication in SW480 colon adenocarcinoma cells. SW480 DNA re-replication, Hoechst DNA content imaging, 48 h. Potency, µM (top dose mostly 46.1 µM), for the others: at the highest dose re-replication activation, hits mostly activators. 340,000 tested, 1.8% active. AID 624297, 2012; note: % of control where 0% means no effect; nearly all actives have a fitted effect of over 55% in size
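250 cells/well; 23 nL cpd via pin tool; 48 hr, 37 C, 5% CO2; Hoechst 40 min; imager read of total nuclear intensity, ex 405/em 500-530 nm.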
MCF10A rereplic – A quantitative high throughput screen for small molecules that induce DNA re-replication in MCF 10a normal breast cells. MCF 10A DNA re-replication, Hoechst nuclear intensity, 48 h. Potency, µM (highest dose often 46.1 µM), for inactives: at the top dose activity, positive = re-replication, hits mostly activators. 350,000 tested, 2.9% active; note: % of control where 0% means no effect; nearly all actives have a fitted effect of over 50% in size
KB-3-1 tox – qHTS assay for MDR1-selective chemotherapeutics: Primary screen using the parental adenocarcinoma cell KB-3-1. KB-3-1 viability, CellTiter-Glo ATP luminescence, 72 h. Potency, µM (doses to about 46.1 µM), hits mostly cytotoxic. 400,000 tested, 1.4% active; note: % is set by controls: 0 for no effect and ±100 for the full control effect; nearly all actives have a fitted effect of over 60% in size
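Here the drug-naive KB-3-1 line serves as comparator for MDR sub-line selectivity; cells received compound titrations, 72 h at 37 °C, then CellTiter-Glo readout.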
* = called active by the depositor; i = inactive; ? = inconclusive; . = no result shown. Compounds with a hit are over-represented: about 7.9% of the library has one in this group of screens. Calls come from the whole dose curve; as a rule, active = well fitted curve in the direction sought with a large enough effect; inconclusive = small, poorly fitted or top-dose-only effect, or another doubt; inactive = no such curve, though single readings can be large; an effect the other way counts as inactive or inconclusive. Potency is the fitted concentration of half-maximal effect.

SMILES | KB-V1 cytotox | HT1080-NT tox | HT1080 IDH1KD tx | SW480 rerep | MCF10A rereplic | KB-3-1 tox
COc1ccc(-c2ccnc3nc(N4CCOCC4)nn23)cc1 | ? | -4% | -1% | -6% | -1% | i
CSc1ncc(C(=O)NCc2ccccc2)c(-c2ccccc2)n1 | i | . | . | . | . | i
C/C(=N\NC(=O)c1cccc(S(=O)(=O)Nc2ccc(C)cc2C)c1)c1ccncc1 | i | -1% | -1% | -5% | 0% | i
CN(C)c1ncnc2c1ncn2C1OC(CO)C(O)C1O (configuration not stated) | ? | 13µM* | 13µM* | 7.3µM* | ? | 8.2µM*
O=C(NC1CC1)c1cccc(NC(=O)C2CCN(S(=O)(=O)c3ccccc3C(F)(F)F)CC2)c1 | i | -5% | 1% | . | . | ?
N#C/C(=C/c1cn(-c2ccccc2)nc1-c1cccc(OCc2ccccc2)c1)C(=O)NCCCn1ccnc1 | 9.2µM* | -28% | ? | ? | 13µM* | i
Cn1c(=O)c2c(nc(NCCc3ccccc3)n2Cc2ccc(F)cc2)n(C)c1=O | 4.1µM* | -15% | -25% | 7% | 26% | ?
CCOc1ccc(NC(=O)CN(C2CCCCC2)S(C)(=O)=O)cc1 | i | 2% | -5% | 8% | -2% | ?
COc1ccc(-c2c(C#Cc3ccc(N(C)C)cc3)c3ccccc3n2C)cc1 | i | -2% | -12% | ? | ? | i
COc1cc(OC)cc(-c2nc3ccccc3c(=O)n2OC(=O)c2ccccc2C)c1 | ? | ? | ? | 0% | 16µM* | i
CSc1nnc(-c2cccs2)n1-c1ccccc1 | i | ? | -30% | 12% | -2% | i
O=C(Nc1ccc2oc(-c3ccccc3)nc2c1)c1ccncc1 | 8.2µM* | -11% | -19% | -1% | 7% | ?
O=C1c2cccc3cccc(c23)C(=O)C1(O)O | i | ? | 18µM* | ? | 21µM* | i
O=C(O)CN1C(=O)/C(=C\c2cc(Br)ccc2OCc2ccccc2F)SC1=S | i | 11% | 8% | -22% | 18µM* | i
CCOc1ccccc1N(C(=O)c1snc(C(N)=O)c1N)C(C(=O)NC1CCCC1)c1ccco1 (configuration not stated) | 10µM* | -6% | -1% | 2% | 15% | i
O=C1OCCN1C(=O)[C@H]1[C@H](c2ccc(F)cc2)C(c2cccc(Cl)c2)=NN1c1ccccc1 | i | -13% | -24% | 18µM* | 0.58µM* | i
CCOC(=O)COc1ccc(-c2nnn(CC(=O)Nc3ccccc3)n2)cc1 | i | . | . | . | . | i
COC(=O)c1ccc(C(NC(=O)OCc2ccccc2)/C(F)=C/[C@@H](C)C(=O)NCc2ccc(OC)c(OC)c2)cc1 (some centres not stated) | i | ? | ? | 16µM* | ? | ?
COc1ccccc1N1CCN(C(=O)c2cnn(-c3ccc(C)c(C)c3)c2C2CCN(C(=O)OC(C)(C)C)CC2)CC1 | i | . | . | . | . | 21µM*
COc1ccc(C(C)=O)cc1 | i | . | . | . | . | i
COc1ccccc1OCCNC(=O)c1cccs1 | i | 3% | -1% | -1% | -13% | i
COc1ccccc1CNc1cc(CSc2ccc(Cl)cc2)nc(C)n1 | 15µM* | ? | ? | 10% | ? | ?
Cc1ccc(-c2nn3c(C)nnc3s2)cc1NC(=O)C(C)C | i | -2% | 4% | 0% | -1% | i
